Experimental data: PubChem BioAssay (NCI)
Compounds without any hit were thinned out: in the full panel of roughly 79,000, 15% have a hit. No stated cut-off is given here; in the data, active means growth inhibition above about 70%; inactive means the rest.

Columns and labels:
[1] = NCI Yeast Anticancer Drug Screen. Data for the rad50 strain (AID 155);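 further: 0% = growth of vehicle-only cultures of the same strain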; settings: S. cerevisiae rad50 strain growth inhibition; at 50.0 µM; hits give high values
How it was run: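 A DNA repair-deficient yeast mutant serves as the test organism; compound-induced growth inhibition is calculated against vehicle-treated cells.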

[2] = NCI Yeast Anticancer Drug Screen. Data for the mec2-1 strain (AID 157); settings: S. cerevisiae mec2-1 strain, at 50.0 µM, hits give high values
How it was run: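 mec2-1 yeast strain, carrying an alteration in DNA damage repair or cell cycle control, was exposed to compounds; growth inhibition was measured relative to vehicle-treated controls.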

[3] = NCI Yeast Anticancer Drug Screen. Data for the sgs1 mgt1 strain (AID 161);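 further: 0% = growth of cultures given vehicle only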; settings: S. cerevisiae sgs1 mgt1 strain, at 50.0 µM, hits give high values
How it was run: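 Percent growth inhibition was derived by comparing compound-exposed mutant yeast with vehicle-exposed cultures. The strain carries alterations in DNA damage repair.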

[4] = NCI Yeast Anticancer Drug Screen. Data for the cln2 rad14 strain (AID 165);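 further: 0% = growth equal to vehicle treated cultures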; settings: S. cerevisiae cln2 rad14 strain, at 50.0 µM, hits give high values
How it was run: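 Yeast carrying cln2 and rad14 alterations (cell cycle control and DNA damage repair) were exposed to compounds. Growth inhibition was measured against vehicle-treated controls.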

[5] = NCI Yeast Anticancer Drug Screen. Data for the bub3 strain (AID 167); settings: S. cerevisiae bub3 mutant strain, at 50.0 µM, hits give high values
How it was run: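 Inhibition values come from growth of compound-treated mutant yeast normalised to vehicle-treated controls.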

[6] = NCI Yeast Anticancer Drug Screen. Data for the mlh1 rad18 strain (AID 175); settings: S. cerevisiae mlh1 rad18 strain growth inhibition; at 50.0 µM; hits give high values
How it was run: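 Growth inhibition of the yeast strain was measured after compound exposure and expressed relative to vehicle-treated controls. The strain carries defined defects in DNA damage repair.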

Measured: growth inhibition

CCC(CC)OC(=O)Nc1cccc2ccccc12
inactive: [1] -16.4% | [2] -9.65% | [3] -5.75% | [4] -55% | [5] 4.9% | [6] -14.6%

Brc1nc(-[n+]2ccccc2)[n-]c1Br
inactive: [1] -0.75% | [2] 3.75% | [3] -13.9% | [4] -60.5% | [5] 1.5% | [6] 1.4%

CC(C)N(C(=O)/C=C/C(=O)N(C(C)C)C(C)C)C(C)C
inactive: [1] 3.7% | [2] 27.1% | [3] -1.7% | [4] -2.05% | [5] 18.8% | [6] -9.6%

O=c1oc(=O)c2c1ccc1c2cc2ccc3cccc4ccc1c2c34
inactive: [1] -17.9% | [2] -10.4% | [3] -8.2% | [4] -35.1% | [5] -11.2% | [6] -11.1%

O=C(O)CSc1ccn(Cc2ccccc2)c1
inactive: [1] -8.15% | [2] -18.5% | [3] -43.1% | [4] -22.8% | [5] -56.8% | [6] -22.6%

Clc1ccc(CSc2nnc(SCc3ccc(Cl)c(Cl)c3)c3[nH]cnc23)cc1Cl
inactive: [1] 36.5% | [2] 6.15% | [3] 47.4% | [4] 30.6% | [5] 22.9% | [6] 3.1%

CCCCC(O)(CCC)CCCC
inactive: [1] -8.75% | [2] -6.95% | [3] 3.75% | [4] -36.9% | [5] -1.25% | [6] 2.55%

CC1C(O)C(c2ccccc2)(c2ccccc2)C(C)CN1C (stereo not given)
inactive: [1] -5.65% | [2] -4.95% | [3] 4.15% | [4] 4.65% | [5] -2.6% | [6] 3.45%

Cc1cc(=O)[nH]c2c(C)cccc12
inactive: [1] 4% | [2] 28.2% | [3] 11.8% | [4] -4.5% | [5] -0.4% | [6] 16.6%

CCCNc1ccc2c(c1)C(O)c1ccccc1-2 (stereo not given)
inactive: [1] -4.65% | [2] -5.1% | [3] 5.35% | [4] 2.4% | [5] -4% | [6] -2.95%

O=C(O)c1c[nH]c(=O)[nH]c1=O.[Cu+2]
inactive: [1] -23.9% | [2] -13% | [3] -12.4% | [4] -44.5% | [5] -40.8% | [6] -21.2%

CCN(CC)CCn1c(=O)c2c(ncn2C)n(C)c1=O
inactive: [1] -5.55% | [2] -22.7% | [3] 12.6% | [4] -36.3% | [5] 11.8% | [6] -15.6%

CC(C)=CCOc1ccc(-c2coc3cc4c(c(O)c3c2=O)C=CC(C)(C)O4)cc1
inactive: [1] 15.7% | [2] 3.1% | [3] 15.9% | [4] 13.3% | [5] 24% | [6] 26.8%

Cc1cccc(C(C)C)c1NC(=O)C(=O)CC(=O)c1sc(Nc2ccccc2Cl)nc1C
inactive: [1] -40% | [2] -8.5% | [3] -0.45% | [4] -14.6% | [5] -30.1% | [6] 1.15%

O=C1CCC2(C=Nc3ccccc32)C2Cc3ccccc3N12 (stereo not given)
inactive: [1] -27.3% | [2] -11.8% | [3] -6.8% | [4] 3.75% | [5] 8.05% | [6] -29.7%

COc1cc(O)c(C(C)c2ccccc2)cc1N=NC(N)=O (stereo not given)
inactive: [1] 17.1% | [2] 16.4% | [3] 19.3% | [4] 32.8% | [5] 43.4% | [6] 45.5%

CC1CC(N2CSC(=S)N(C3CC(C)CC(C)(C)C3)C2)CC(C)(C)C1 (stereo not given)
inactive: [1] -17.2% | [2] -16.2% | [3] -4.55% | [4] 9.5% | [5] 3.9% | [6] -0.4%

N#CC(OC(=O)c1ccccc1)C(OC(=O)c1ccccc1)C(COC(=O)c1ccccc1)OC(=O)c1ccccc1 (stereo not given)
inactive: [1] -38.9% | [2] 6.3% | [3] 9.95% | [4] 20.5% | [5] -10.5% | [6] 26.6%

Cc1cc(C)cc(C(=O)NCc2ccc[n+]([O-])c2)c1
inactive: [1] -10.3% | [2] -5.6% | [3] -6.35% | [4] -11.9% | [5] 0.4% | [6] 17.6%

NC(=O)NC1CC1c1ccccc1 (stereo not given)
inactive: [1] -6.6% | [2] 4.1% | [3] -2.7% | [4] 22.1% | [5] -10.3% | [6] -1.45%
